In PubChem BioAssay (NCI) one finds growth data, which are given here for 15 compounds.

The panel holds about 83,000 compounds, 20% with a hit somewhere; the sample as a whole holds those more often.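 Assay: single dose, 48 h. Readout: percent growth (0 = no net growth; negative = cell death). Active: <10.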 A number with no mark means an inactive call. Activity calls are given as the source filed them.

This experiment concerns HL-60(TB) leukemia. The experiment in a line: NCI-60 one-dose screen, 48 h (100 = growth as untreated, 0 = no growth, -100 = all killed). The conditions noted are these: 10 µM unless noted.
As for `CC(C)c1ccc(NC(=O)Cc2ccc(Nc3ncnc4cc(-c5cnn(CCN(C)C)c5)ccc34)cc2)cc1`, the growth is -66.4% [30 µM] (active).

Take `CCCCCc1ccc(C)cc1OC(=O)CCl`: the growth was 114%.

`C[C@]12CC[C@@H]3c4ccc(O)c(N)c4CC[C@H]3[C@@H]1CC[C@@H]2O`: the growth was 85.3%.

As to `N#C/C(=C\c1c(-c2ccccc2)[nH]c2ccccc12)C(=O)c1ccccc1`, the growth was 2.79% (active).

`Cc1cc(C)c(N)c(S(=O)(=O)O)c1`: the growth was 106%.

Consider `COc1ccc(/C(=C\c2cc(OC)c(OC)c(OC)c2)C(=O)N2CCN(c3ccccc3)CC2)cc1O`, for which the growth is 106%.

As for `Cn1cc(-c2nonc2-c2c[nH]c3ccccc23)c2cc(Br)ccc21`, the growth is 38.2%.

As to `CC(C)C(=O)Nc1n[nH]c2cc(-c3cccc(NS(=O)(=O)C4CC4)c3)ccc12`, the growth is 64.3%.

Turning to `COc1ccc2c3c(ccc2c1)C(=O)/C(=C\O)CC3`, the growth is 75.1%.

On to `COc1ccc(NC(=O)[C@@H]2C[C@H]2c2ccccc2)c(C(N)=O)c1`, for which the growth was 93.9%.

Take `N/C(=N\O)c1ncc(-c2ccc(C(F)(F)F)cc2)c(NC2CCCCCC2)n1`: the growth is -58.8% [100 µM] (active).

Turning to `O=C(O)c1ccccc1C(=O)c1ccc(I)cc1`, the growth was 93.1%.

Take `N#C/C(=C1C=C/C(=N/O)C(Cl)=C/1)c1ccc(Cl)cc1`: the growth is 61.1%.

For the compound `Cc1ccncc1C(=O)O`, the growth was 106%.

With `O=C(Nc1nc(-c2ccccc2)nc2c1sc(=S)n2-c1ccccc1)C(F)(F)F`, the growth is 94.5%.
